The results in this text go back to PubChem BioAssay.

“And” between values parts separate entries of the source, which are not always exact repeats. Equal values may be shown once. The source made the active and inactive calls. Unless noted, no rule for the calls is given here.

The term viability denotes a read-out of living cells in per cent, often relative to untreated cells. In general, inhibition refers to the drop in the measured response relative to a control, in per cent.

The nature of assay [1]: liver-stage malaria parasite growth inhibition, primary screen, cell-based, HepG2, luciferase luminescence, HepG2 viability (AID 624349; in the data active = parasite load remaining mostly below about 12%, no sharp cut-off; inactive = mostly above about 10%;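 also: 100% = mean of DMSO negative control wells on the same plate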). To be noted: P. berghei liver stage in HepG2, luciferase luminescence, concentration not given here; parasite load remaining: stronger effect = lower value; viability: measured here: HepG2 viability without parasites.
The nature of assay [2]: Cy5 fluorescence interference with SSB-bound oligo, artefact control for HCV NS3 helicase inhibitor project, biochemical, NIH Clinical Collection, E. coli SSB (AID 743268).
The test system of assay [3] is Hepatitis C virus NS3 helicase. Put plainly: HCV NS3 helicase inhibitors, primary screen, biochemical, fluorescence polarization, NIH Clinical Collection (AID 743270). Conditions: NS3 helicase binding to Cy5-dT15 DNA, stronger effect = higher value, concentration not given here. (In general: In fluorescence polarisation assays a small probe gives low polarisation when free and higher when bound to something large.)

Assay [4] has as its target Single-stranded DNA-binding protein (Escherichia coli (strain K12)) (UniProt P0AGE0). The assay is described as follows: E. coli SSB displacement from DNA, counter-screen for HCV NS3 helicase inhibitor project, biochemical, fluorescence polarization, NIH Clinical Collection (AID 743271; in the data active = inhibition above about 28%). Conditions: stronger effect = higher value, concentration not given here.
A short description of assay [5]: fluorescence interference in NS3h assay format, artefact control for HCV NS3 helicase inhibitor project, biochemical, NIH Clinical Collection (AID 743272).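 Also: HCV NS3 helicase with a Cy5 labelled single stranded DNA probe.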 Conditions: fluorescence interference counterscreen, stronger effect = lower value.
Assay [6] deals with Neuropilin-2 / VEGF-C interaction (human). The assay is described as follows: inhibitors of NRP2–VEGF-C binding, biochemical, microplate binding format, z-score (AID 743281). To be noted: microplate NRP2/VEGF-C binding assay; stronger effect = lower value.
A short description of assay [7]: stimulators of nuclear beta-catenin in C2C12, primary screen, imaging, WNT3A-conditioned medium, mouse C2C12, NPC library (AID 1117326; in the data active = nuclear beta-catenin stimulation mostly above about 4.2%, no sharp cut-off; inactive = mostly below about 10%). To be noted: stronger effect = higher value.
The nature of assay [8]: stimulators of insulin release from INS-1E, primary screen, cell-based, 5 mM glucose, NPC library (AID 1117329;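 active = compound raises insulin release from rat beta cells at 5 mM glucose, no numeric limit stated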). To be noted: rat INS-1E insulin secretion, at 10 µM, stronger effect = higher value.
The nature of assay [9]: growth inhibition of GSK3B-pretreated HCT116 cells – cell-based, CellTiter-Glo, 0.2 to 20 µM (AID 1117336;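 active = compounds lowering colon cancer cell viability after pretreatment blocking the GSK3B kinase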). Conditions: HCT116 viability after GSK3B inhibitor, at 20 µM, stronger effect = higher value.
Assay [10] in a line: inhibition of endothelial tube formation, primary screen, imaging, VEGF stimulated, CD31 staining, tube area, NPC library (AID 1117340;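 active = compound that reduces growth-factor-driven endothelial tube area in a mixed cell culture, no cutoff stated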). To be noted: VEGF-stimulated ADSC/ECFC co-culture, at 10 µM, stronger effect = higher value.
A short description of assay [11]: glucagon-like peptide 1 release enhancers, primary assay, NCI-H716 cell line, NPC library (AID 1117341;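 active = compound raises GLP1 secretion from the human gut endocrine cells, with no numeric limit stated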). Conditions: NCI-H716 cells, at 10 µM, stronger effect = higher value.
Assay [12] in a line: HCT116 colon cancer cell growth inhibition, primary screen, CellTiter-Glo luminescence, NPC library (AID 1117342;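 active = compounds that lower survival of HCT116 colon cancer cells in the luminescence readout, no numeric limit stated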). Conditions: at 20 µM (top of the series). Background: In ATP-based viability assays light output follows the ATP content of the culture.
The nature of assay [13]: CellTiter-Glo luminescent readout of SW480 viability loss, NPC library primary (AID 1117343;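 active = compounds that lower viability of the colon cancer cells in the luminescence readout, with no numeric limit stated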). Conditions: CellTiter-Glo luminescence; at 20 µM (top of the series).
A short description of assay [14]: decreased DLD-1 cellular survival, CellTiter-Glo luminescent readout, NPC compound collection, primary HTS (AID 1117346;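 active = compounds that lower survival of DLD-1 colon cancer cells in the luminescence readout, no cutoff given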). Conditions: DLD-1 viability, CellTiter-Glo luminescence; at 20 µM (top of the series).

In the case of `C[C@@H]1CN(CCCn2c3ccccc3c3ccccc32)C[C@H](C)N1`, the parasite load remaining in [1] is 35.7% (inactive). For the same compound, in assay [1], the viability came to 37.6%. For the same compound, the fluorescence ratio in [2] and in assay [5] was 0.94 (inactive) each time. The inhibition in [3] is -6.33% (inactive); in [4], 1.18% (inactive). Also, the z-score in assay [6] is -0.119 (inactive). For the same compound, the nuclear beta-catenin stimulation in [7] (at 10 µM) was 6.5% (inactive); in [7] (stimulation, at 2 µM), 4.9%. Further, in [8], the insulin secretion stimulation was 16.2% (inactive). The viability decrease in assay [9] is 97.5% (active). In addition, the tube area decrease in assay [10] was 48.2% (active). For the same compound, the GLP1 secretion stimulation in assay [11] was 20% (active). In assay [12], the inhibition of viability was 107% (active). In addition, the viability decrease (inhibition) was 128% (active) in [13] and 82.7% (active) in assay [14].
On to `OCc1cccnc1`, for which the parasite load remaining in assay [1] is 56.9% (inactive). The viability in assay [1] is 66.4%. The values for the fluorescence ratio in assay [2] and in [5] were 0.93 (inactive) and 0.87 (inactive), respectively. The inhibition in assay [3] was -1.09% (inactive); in assay [4] it was -1.18% (inactive). Further, the z-score in [6] was -0.624 (inactive). The nuclear beta-catenin stimulation in assay [7] (at 10 µM) was 0.5% (inactive); in assay [7] (stimulation, at 2 µM), 1%. The insulin secretion stimulation in assay [8] is -1.9% (inactive). Further, the viability decrease in assay [9] is -11.1% (inactive). In assay [10], the tube area decrease is -10% (inactive). Moreover, the GLP1 secretion stimulation in assay [11] is 1.4% (inactive). The inhibition of viability in assay [12] was -9.5% (inactive). Besides, the viability decrease (inhibition) in assay [13] is -6.5% (inactive); in [14], 7.3% (inactive).
Consider `O=C(NCCO[N+](=O)[O-])c1cccnc1`, for which the parasite load remaining in assay [1] was 31.4% (inactive) and 90.9% (inactive) and 44.6% (inactive). Moreover, the viability in assay [1] is 48.5% and 74.2% and 98.5%. Moreover, the fluorescence ratio in assay [2] is 1.04 (inactive); in assay [5] it was 1.02 (inactive). Further, the inhibition in assay [3] was 1.19% (inactive); in assay [4] it was 0.67% (inactive). Besides, the z-score in assay [6] is -0.101 (inactive). The nuclear beta-catenin stimulation is -0.4% (inactive) in assay [7] (at 10 µM) and -0.5% in assay [7] (stimulation, at 2 µM). In assay [8], the insulin secretion stimulation is 1.2% (inactive). Further, in assay [9], the viability decrease is -0.2% (inactive). For the same compound, the tube area decrease in assay [10] was -25.1% (inactive). Also, in [11], the GLP1 secretion stimulation was -1.4% (inactive). Moreover, in assay [12], the inhibition of viability was 6% (inactive). In addition, the viability decrease (inhibition) in assay [13] was 0.2% (inactive); in assay [14], -3.2% (inactive).
Consider `Nc1[nH]c(=O)ncc1F`, for which the parasite load remaining in [1] is 85.3% (inactive) and 51.1% (inactive) and 109% (inactive). For the same compound, the viability in [1] is 93.3% and 117% and 86.7%. The fluorescence ratio in assay [2] is 1.01 (inactive); in assay [5] it was 0.97 (inactive). The inhibition in [3] was -6.73% (inactive); in assay [4], -1.64% (inactive). In [6], the z-score was -0.751 (inactive). Moreover, the nuclear beta-catenin stimulation in [7] (at 10 µM) was 0.9% (inactive); in [7] (stimulation, at 2 µM), 1.7%. Moreover, the insulin secretion stimulation in assay [8] is -1.8% (inactive). Moreover, in assay [9], the viability decrease is -5.1% (inactive). The tube area decrease in assay [10] is -15.9% (inactive). In addition, in assay [11], the GLP1 secretion stimulation was 2.3% (inactive). The inhibition of viability in [12] was -15.1% (inactive). Further, the viability decrease (inhibition) in assay [13] was -13.1% (inactive); in assay [14], -0.9% (inactive).
Take `O=C1[C@H]2CCCC[C@H]2C(=O)N1CCCCN1CCN(c2nsc3ccccc23)CC1`: the parasite load remaining in assay [1] is 42.7% (inactive). Besides, the viability in assay [1] is 60.1%. Also, the values for the fluorescence ratio in [2] and in assay [5] were 1 (inactive) and 0.96 (inactive), respectively. Also, the inhibition in [3] is 0.4% (inactive); in assay [4] it was -2.41% (inactive). The z-score in assay [6] is -0.553 (inactive). The nuclear beta-catenin stimulation was 10.9% (inactive) in assay [7] (at 10 µM) and 1% in assay [7] (stimulation, at 2 µM). For the same compound, the insulin secretion stimulation in assay [8] was 5.5% (inactive). For the same compound, in assay [9], the viability decrease was 70.3% (active). In addition, in [10], the tube area decrease was 25.8% (inactive). Besides, the GLP1 secretion stimulation in [11] is 9% (inactive). The inhibition of viability in [12] is 88.1% (active). The viability decrease (inhibition) in [13] was 115% (active); in assay [14] it was 99.8% (active).
